Test results taken from PubChem BioAssay (NCI).
Compounds without any hit were thinned out: in the full panel of roughly 79,000, 15% have a hit. Active and inactive are the calls of the source. No stated cut-off is given here; in the data, active means growth inhibition above about 70%; inactive means the rest.

How the values were obtained:
[1] = NCI Yeast Anticancer Drug Screen. Data for the rad52 strain (AID 147);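 further: 0% = growth of vehicle-treated control cultures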; conditions: S. cerevisiae rad52 mutant growth inhibition, active compounds read high
Method in brief: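 Vehicle-treated cultures served as the reference for growth inhibition of compound-exposed yeast bearing a DNA repair mutation.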

[2] = NCI Yeast Anticancer Drug Screen. Data for the wt1 strain (AID 149);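 further: 0% = growth of vehicle-treated wt1 cultures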; conditions: S. cerevisiae wt1 strain (SPY 50644) growth inhibition, active compounds read high
Method in brief: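 Each compound is tested on wt1 yeast and the loss of growth versus vehicle gives the inhibition value.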

[3] = NCI Yeast Anticancer Drug Screen. Data for the rad50EPP+ strain (AID 151);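 further: 0% = growth of vehicle-treated control cultures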; conditions: S. cerevisiae rad50 mutant strain, active compounds read high
Method in brief: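 In this screen, rad50EPP+ yeast were exposed to compounds. Growth inhibition was scored against vehicle-treated controls.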

[4] = NCI Yeast Anticancer Drug Screen. Data for the rad50 strain (AID 155);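 further: 0% = growth of vehicle-only cultures of the same strain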; conditions: S. cerevisiae rad50 strain growth inhibition, active compounds read high
Method in brief: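 Vehicle-treated cultures provide the reference for the growth inhibition reported for compound-exposed, repair-deficient yeast.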

[5] = NCI Yeast Anticancer Drug Screen. Data for the mec2-1 strain (AID 157); conditions: S. cerevisiae mec2-1 strain, active compounds read high
Method in brief: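 Vehicle-treated cultures served as reference for growth inhibition of compound-exposed mec2-1 yeast.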

[6] = NCI Yeast Anticancer Drug Screen. Data for the rad14 strain (AID 159);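 further: 0% = growth of vehicle-treated control cultures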; conditions: S. cerevisiae rad14 strain growth inhibition, active compounds read high
Method in brief: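 Inhibition of growth is reported for a repair-deficient yeast mutant following compound treatment, calculated relative to cultures that received vehicle.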

[7] = NCI Yeast Anticancer Drug Screen. Data for the sgs1 mgt1 strain (AID 161);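 further: 0% = growth of cultures given vehicle only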; conditions: S. cerevisiae sgs1 mgt1 strain, active compounds read high
Method in brief: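 Test agents were incubated with a DNA-repair-mutant yeast strain. Growth was then read and compared against vehicle-treated controls.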

[8] = NCI Yeast Anticancer Drug Screen. Data for the CLN2oe strain (AID 163);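 further: 0% = growth of vehicle-only control cultures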; conditions: S. cerevisiae CLN2oe strain, active compounds read high
Method in brief: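 Inhibition relative to vehicle-treated yeast is reported. Cells: strain with genetic alteration in cell-cycle control, grown with compound.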

[9] = NCI Yeast Anticancer Drug Screen. Data for the cln2 rad14 strain (AID 165);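 further: 0% = growth equal to vehicle treated cultures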; conditions: S. cerevisiae cln2 rad14 strain, active compounds read high
Method in brief: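 Each compound was tested on cln2 rad14 yeast. Inhibition of growth was calculated against vehicle-exposed controls.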

[10] = NCI Yeast Anticancer Drug Screen. Data for the bub3 strain (AID 167); conditions: S. cerevisiae bub3 mutant strain, active compounds read high
Method in brief: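 Mutant yeast screening strain plus compound; vehicle-treated cultures serve as the 0% inhibition reference.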

[11] = NCI Yeast Anticancer Drug Screen. Data for the wt2 strain (AID 169); conditions: S. cerevisiae wt2 strain growth inhibition, active compounds read high
Method in brief: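 Inhibition of yeast growth was determined after compound treatment, normalised to controls receiving only vehicle.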

[12] = NCI Yeast Anticancer Drug Screen. Data for the sgs1 strain (AID 173);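 further: 0% = growth of vehicle-only control cultures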; conditions: S. cerevisiae sgs1 mutant, active compounds read high
Method in brief: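 Screen format: yeast with repair or checkpoint alterations, compound exposure, growth read relative to vehicle.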

[13] = NCI Yeast Anticancer Drug Screen. Data for the mlh1 rad18 strain (AID 175); conditions: S. cerevisiae mlh1 rad18 strain growth inhibition, active compounds read high
Method in brief: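 Vehicle-treated cultures served as the reference for growth inhibition in a yeast strain carrying DNA damage repair alterations exposed to each compound.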

[14] = NCI Yeast Anticancer Drug Screen. Data for the rad18 strain (AID 177); conditions: S. cerevisiae rad18 mutant growth inhibition, active compounds read high
Method in brief: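 Test articles were incubated with altered yeast defective in DNA damage repair. Results are given as inhibition of growth versus vehicle.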

[15] = NCI Yeast Anticancer Drug Screen. Data for the mlh1 strain (AID 171);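 further: 0% = growth of vehicle-treated control cultures of the same strain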; conditions: S. cerevisiae mlh1 strain growth inhibition, active compounds read high
Method in brief: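 Vehicle-normalised growth inhibition of a repair- or checkpoint-altered yeast strain following compound treatment.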

[16] = at 5.0 µM (retest, dose inferred, filed as 0.5)
[17] = at 50.0 µM (retest, dose inferred, filed as 5.0)

Measured: growth inhibition

CC(=O)OC1CCC2(C)C(=CC(C3C=C4CC(OC(C)=O)CCC4(C)C4=C3C3CC5OC6(CCC(C)CO6)C(C)C5C3(C)CC4)C3=C2CCC2(C)C3CC3OC4(CCC(C)CO4)C(C)C32)C1 (stereo unspecified)
inactive: [1]; at 1.2 µM 0% | [1]; at 3.7 µM 3% | [1]; at 11.0 µM 7% | [1]; at 33.0 µM 20% | [2]; at 1.2 µM 1% | [2]; at 3.7 µM -1% | [2]; at 11.0 µM 0% | [2]; at 33.0 µM 9% | [2]; at 100.0 µM 11% | [3]; at 1.2 µM 1% | [3]; at 3.7 µM 2% | [3]; at 11.0 µM 25% | [3]; at 33.0 µM 65% | [4]; at 1.2 µM 0% | [4]; at 3.7 µM 1% | [4]; [16] -7% | [4]; at 11.0 µM 2% | [4]; at 33.0 µM 6% | [4]; [17] 45% | [4]; at 100.0 µM 64% | [5]; at 1.2 µM -2% | [5]; at 3.7 µM 0% | [5]; [16] -12% | [5]; at 11.0 µM 1% | [5]; at 33.0 µM 9% | [5]; [17] 33% | [5]; at 50.0 µM 45% | [6]; at 1.2 µM 1% | [6]; at 3.7 µM 0% | [6]; at 11.0 µM 4% | [6]; at 33.0 µM 13% | [7]; [16] -10% | [7]; [17] 64% | [8]; at 1.2 µM -3% | [8]; at 3.7 µM -8% | [8]; at 11.0 µM -8% | [8]; at 33.0 µM -7% | [8]; at 100.0 µM 53% | [9]; [16] 37% | [9]; [17] 60% | [9]; at 50.0 µM -4.25% | [10]; at 1.2 µM 0% | [10]; at 3.7 µM -1% | [10]; [16] -2% | [10]; at 11.0 µM -3% | [10]; at 33.0 µM 2% | [10]; [17] 69% | [10]; at 100.0 µM 61% | [11]; at 1.2 µM -2% | [11]; at 3.7 µM -3% | [11]; at 11.0 µM -1% | [11]; at 33.0 µM 25% | [12]; at 1.2 µM -4% | [12]; at 3.7 µM -5% | [12]; at 11.0 µM 3% | [12]; at 33.0 µM 25% | [13]; [16] -28% | [14]; at 1.2 µM -1% | [14]; at 3.7 µM -3% | [14]; at 11.0 µM -3% | [14]; at 33.0 µM 8% | [14]; at 100.0 µM 51%
active: [1]; at 100.0 µM 88% | [3]; at 100.0 µM 76% | [4]; at 50.0 µM 91.3% | [5]; at 100.0 µM 75% | [6]; at 100.0 µM 84% | [7]; at 50.0 µM 90.7% | [10]; at 50.0 µM 74.2% | [11]; at 100.0 µM 93% | [12]; at 100.0 µM 72% | [13]; [17] 88% | [13]; at 50.0 µM 82.5%

CC[N+]1(C)CCC(O)(c2ccc(OC)cc2)C(C(=O)c2ccc(OC)cc2)C1 (stereo unspecified)
active: [7]; [16] 87% | [7]; [17] 95% | [9]; [16] 86% | [9]; [17] 97% | [10]; [17] 91%
inactive: [1]; at 1.2 µM -10% | [1]; at 3.7 µM -13% | [1]; at 11.0 µM -22% | [1]; at 33.0 µM -19% | [1]; at 100.0 µM -20% | [2]; at 1.2 µM -69% | [2]; at 3.7 µM -76% | [2]; at 11.0 µM -72% | [2]; at 33.0 µM -62% | [2]; at 100.0 µM -58% | [3]; at 1.2 µM -32% | [3]; at 3.7 µM -32% | [3]; at 11.0 µM -38% | [3]; at 33.0 µM -35% | [3]; at 100.0 µM -23% | [4]; at 1.2 µM -24% | [4]; at 3.7 µM -19% | [4]; [16] 24% | [4]; at 11.0 µM -37% | [4]; at 33.0 µM -21% | [4]; [17] 28% | [4]; at 50.0 µM -1.2% | [4]; at 100.0 µM -30% | [5]; at 1.2 µM -63% | [5]; at 3.7 µM -56% | [5]; [16] 7% | [5]; at 11.0 µM -69% | [5]; at 33.0 µM -61% | [5]; [17] 23% | [5]; at 50.0 µM 14.8% | [5]; at 100.0 µM -74% | [6]; at 1.2 µM 6% | [6]; at 3.7 µM 0% | [6]; at 11.0 µM -33% | [6]; at 33.0 µM -3% | [6]; at 100.0 µM -27% | [7]; at 50.0 µM -4.7% | [8]; at 1.2 µM -13% | [8]; at 3.7 µM -3% | [8]; at 11.0 µM -14% | [8]; at 33.0 µM -4% | [8]; at 100.0 µM -20% | [9]; at 50.0 µM 20.1% | [10]; at 1.2 µM -49% | [10]; at 3.7 µM -42% | [10]; [16] 35% | [10]; at 11.0 µM -61% | [10]; at 33.0 µM -52% | [10]; at 50.0 µM 8.55% | [10]; at 100.0 µM -68% | [11]; at 1.2 µM -21% | [11]; at 3.7 µM -15% | [11]; at 11.0 µM -14% | [11]; at 33.0 µM -16% | [11]; at 100.0 µM -22% | [15]; at 1.2 µM -78% | [15]; at 3.7 µM -64% | [15]; at 11.0 µM -16% | [15]; at 33.0 µM -55% | [15]; at 100.0 µM -62% | [12]; at 1.2 µM -10% | [12]; at 3.7 µM -37% | [12]; at 11.0 µM -49% | [12]; at 33.0 µM -44% | [12]; at 100.0 µM -50% | [13]; [16] 25% | [13]; [17] 29% | [13]; at 50.0 µM 6.75% | [14]; at 1.2 µM -7% | [14]; at 3.7 µM -17% | [14]; at 11.0 µM -13% | [14]; at 33.0 µM -23% | [14]; at 100.0 µM -23%
